Only some compounds are listed: those with a hit (about 9.4% of all), similar ones and a draw of the others.
AMA1 RON2 block = qHTS for Inhibitors of AMA1-RON; Towards Development of Antimalarial Drug Lead: Primary Screen. Plasmodium falciparum AMA1 (3D7) - RON2 peptide interaction. AlphaScreen AMA1-biotinylated RON2 peptide binding. Potency, µM (titrated, usually from 58.2 µM), inactives show at the top dose activity change, negative = inhibition, actives largely listed as inhibitors. actives 0.2% (n = 360,000);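 also: 0% = vehicle wells and -100% = peptide control; nearly all actives have a fitted effect of over 45% in size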
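AMA1 (3D7) with his tag at 25 nM final met compounds first, then biotinylated RON2 peptide at 25 nM; detection used donor plus acceptor beads, 10 µg/mL apiece, read by AlphaScreen after 30 min at room temperature.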
Pf growth 48h = Primary qHTS for delayed death inhibitors of the malarial parasite plastid, 48 hour incubation. P. falciparum luciferase growth in erythrocytes, 48 h. Potency, µM (highest dose often 28.7 µM), without a hit: top-dose activity change, negative = inhibition, actives largely listed as inhibitors. actives 5.9% (n = 310,000); also: % is scaled to controls: 0 for no effect and ±100 for the full control effect
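Erythrocytes infected with P. falciparum carrying an integrated firefly luciferase reporter (2% hematocrit, 0.1% parasitemia final) were exposed to compounds in RPMI 1640 with 0.5% Albumax at 37 C, 5% CO2. Growth inhibition was scored as reduced luminescence.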
Pf growth 96h = Primary qHTS for delayed death inhibitors of the malarial parasite plastid, 96 hour incubation; P. falciparum luciferase reporter growth, 96 h; Potency, µM (titrated, usually from 28.7 µM), for inactives: at the highest dose activity change, negative = inhibition, most hits filed as inhibitors; actives 6.9% (n = 320,000); also: % is scaled to controls: 0 for no effect and ±100 for the full control effect
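Infected RBCs, 2% Hct / 0.05% parasitemia final; luciferase-reporter P. falciparum; cpd 96 h, 37 C, 5% CO2; luciferase detection reagent; luminescence.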
SARS PLpro yeast = qHTS of Yeast-based Assay for SARS-CoV PLP. S. cerevisiae expressing SARS-CoV PLpro, growth rescue. Potency, µM (series often up to 32.9 µM), without a hit: at the top dose activity, positive = growth rescue, actives largely listed as activators. actives 0.19% (n = 330,000). AID 485353, 2010; calls by dose curve; also: 0% is about no effect; nearly all actives have a fitted effect of over 55% in size
Active calls of the source: *; ? = inconclusive; nt = no result shown; [ ] = dose if it differs, or a comment. Unless noted, calls follow the shape of the dose curve; as a rule, active = well fitted curve in the direction sought with a large enough effect; inconclusive = small, poorly fitted or top-dose-only effect, or another doubt; inactive = no such curve, though single readings can be large; an effect the other way counts as inactive or inconclusive. Potency is read from the fitted curve at half-maximal effect.

SMILES	AMA1 RON2 block	Pf growth 48h	Pf growth 96h	SARS PLpro yeast
CCC(C)Nc1nc2c(c(=O)n(C)c(=O)n2C)n1Cc1cccc(C)c1 (configuration not stated)	5%	15µM*	74%	1%
N#CC1CC(c2ccccc2)=NN1c1ccccc1[N+](=O)[O-] (configuration not stated)	-1%	87%	0%	-12%
CCOc1ccc(NC(=O)COc2nsnc2N2CCCCC2)cc1	-8%	-5%	12µM*	0%
Cc1cccc(-n2c(Cc3ccccc3)nnc2SCC(=O)N2CCOCC2)c1	0%	nt	4.1µM*	4%
N=c1c(C(=O)NC2CCCCC2)cc2c(=O)n3ccccc3nc2n1CC1CCCO1 (configuration not stated)	4%	?	?	0%
CCOC(=O)c1ccc(NC(=O)C2(c3ccc(OC)cc3)CCCC2)cc1	10%	5.9µM*	?	1%
CC(C)(C)NS(=O)(=O)c1ccc(CCC(=O)Nc2cc(Cl)ccc2Oc2ccccc2)cc1	4%	4.1µM*	nt	1%
O=C(c1ncn(Cc2ccccc2)c1C(=O)N1CCc2ccccc2C1)N1CCc2ccccc2C1	16%	1.5µM*	?	-1%
N/C(=N\OC(=O)Cc1ccccc1[N+](=O)[O-])c1ccncc1	4%	18%	26%	-5%
c1cc2c(cc1CNc1ccc(N3CCOCC3)cc1)OCO2	nt	nt	nt	-10%
CCOC(=O)c1ccccc1NC(=S)N1CCN(C2CCCCC2)CC1	-23%	-21%	0%	-4%
O=C1CCN(CCc2ccccc2)CCN1[C@H](CSc1ccc(Br)cc1)Cc1ccccc1	-24%	13µM*	8.3µM*	-14%
CN(c1ccccc1)S(=O)(=O)c1cccc(C(=O)NC2CCCC2)c1	12%	nt	nt	5%
Cc1ccc(C2c3[nH]c4ccccc4c3C[C@H]3C(=O)N(c4ccccc4C(=O)NCCCN4CCOCC4)C(=O)N23)cc1 (some centres not stated)	-8%	?	?	-2%
COc1ccc(S(=O)(=O)N2CCOCC2)cc1NC(=O)c1cc(C)oc1C	-8%	?	12µM*	1%
Cn1c(Cn2c(=O)sc3ccccc32)nnc1SCC(=O)N1CCOCC1	-1%	7%	-20%	12%
Oc1c(C(c2ccccc2)N2CCOCC2)ccc2ccccc12 (configuration not stated)	1%	nt	nt	nt
COc1ccc(C(=O)/C=C/Nc2c(C)n(C)n(-c3ccccc3)c2=O)cc1OC	9%	?	3%	-4%
CCCCNC(=O)CC(C(=O)N1CCc2ccccc21)n1ccnc1 (configuration not stated)	6%	nt	21%	-14%
O=C(OCC(=O)N1CCN(c2ccccc2)CC1)c1ccc(Cl)cc1[N+](=O)[O-]	?	5%	10%	-11%
CCNC(=S)N(CCc1c(C)[nH]c2ccc(Cl)cc12)Cc1cccnc1	-4%	12µM*	?	-1%
CCn1c(SCc2ccc(C(=O)OC)o2)nc2sc3c(c2c1=O)CCCC3	-9%	-15%	1µM*	2%
CN(C)c1ccc(NC(=O)N2CCOCC2)cc1	-6%	6.6µM*	?	-17%
CC1CCCC/C1=N\NC(=S)Nc1ccccc1 (configuration not stated)	73%	-29%	?	2%
COc1cc(/C=C2/CCc3ccccc3C2=O)cc(OC)c1OC	?	?	?	-26%
SMILES	AMA1 RON2 block	Pf growth 48h	Pf growth 96h	SARS PLpro yeast
Cc1ccc(Nc2nnc(SCC(=O)Nc3ccccc3[N+](=O)[O-])s2)cc1	-6%	-15%	10µM*	-5%
COc1cccc(CNc2ncn[nH]2)c1OCc1ccccc1F	16%	?	?	1%
CC1(N2CCCCC2)CC2(O)C(=[N+]1[O-])CCC/C2=N\O (configuration not stated)	18%	9%	-8%	2%
C#CCOCCOCCOCCNc1nc(N2CCN(C(=O)CCCCCCCCCCNC(=O)[C@@H](CCC(=O)O)n3cc(CCCCCN)nn3)CC2)nc(N2CCN(C(=O)CCCCCCCCCCNC(=O)[C@H](CO)n3cc(CCCSC)nn3)CC2)n1	0%	4.7µM*	?	-5%
CC(C)CCNC(=O)C1c2ccccc2Oc2ccccc21	-8%	49%	4%	-1%
O=C(N[C@@H](Cc1ccccc1)C(=O)O)c1cccnc1	41%	nt	2.9µM*	18%
COc1cccc(C(N)CC(=O)O)c1 (configuration not stated)	nt	15%	8.3µM*	?
COc1cc(/C=C2\SC(=S)N(NC(C)=O)C2=O)ccc1OC(=O)c1ccco1	6%	nt	nt	-1%
Cc1ccc(-c2c(C(=O)N/N=C/c3ccoc3)nnn2-c2nonc2N)cc1	41%	9.3µM*	3.3µM*	4%
CC(=O)C1=C(C)NC(SCC(=O)c2ccc(F)cc2)=C(C#N)C1CC(C)C (configuration not stated)	-5%[2.32 µM]	?	8.3µM*	12%
c1ccc(-c2oc3ncnc(NCCN4CCOCC4)c3c2-c2ccccc2)cc1	-14%	?	14%	0%
COc1ccc(C(=O)Nc2ccccc2C(=O)N/N=C/c2ccncc2)cc1OC	2%	64%	188%	-7%
CCN(CC)c1ccc(N)cc1S(=O)(=O)Nc1ccccc1OC	2%	-6%	11%	4%
O=C(CC1SC(N2CCCCC2)=NC1=O)Nc1cccc(C(=O)NCc2ccc(F)cc2)c1 (configuration not stated)	-2%	-15%	?	-4%
CC1=C(C(=O)Nc2ccccc2C(=O)NC2CCCCC2)SCCO1	3%	-28%	139%	0%
O=C(Nc1cccc(NC(=O)c2ccccc2Cl)c1)c1ccco1	-10%	11%	8%	-2%
COc1cc2[nH]c(C(=O)N3CCN(C)CC3)cc2c(OC)c1OC	-3%	nt	20%	1%
CC12CCC(c3c(CO)nn(-c4ccccc4)c31)C2(C)C (configuration not stated)	-6%	?	10µM*	0%
COc1ccc(NC(=O)CCn2c(=O)c3cccn3c3ccccc32)c(OC)c1	-18%	?	12µM*	-6%
O=C(CN1CCC(n2nnc3ccccc32)CC1)Nc1ccc2c(c1)CCC2	-19%	?	?	-1%
O=C(CNS(=O)(=O)c1cccs1)NCCc1ccc(Cl)cc1	-7%	6%	13µM*	1%
Cc1cc(NC(=O)COC(=O)C2CCC(=O)N2)c([N+](=O)[O-])cc1C (configuration not stated)	-5%	56%	-1%	-3%
CCOc1ccc(CCNc2nc3ccccc3n3c(C)nnc23)cc1OCC	14%	5.2µM*	16%	-1%
COc1ccc(CCN2C(=O)CSC2=Nc2ccc(C)cc2C)cc1OC	-7%	2.6µM*	?	-1%
CCOc1ccccc1CN1CCN(Cc2ccc3cccc(OC)c3n2)CC1CCO (configuration not stated)	3%	0%	?	2%
OC(CNCC1COc2ccccc2O1)COc1ccc(Cl)cc1 (configuration not stated)	1%	4%	?	-9%
